Experiment [1] is described as follows: CCTE_Shafer_MEA_acute_firing_rate_mean: CCTE's Neural Acute Assay for Mean Firing Rate, Shafer Lab (AID 2284009).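 Also: analyzed for loss of signal so actives lower firing rate relative to DMSO.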 A digest of the protocol:
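Primary rat cortical neurons on 16-electrode MEA wells were exposed on DIV 13 or 15 to compound (0.03-40 uM). Spike counts per recording time, averaged over electrodes, were compared between 40-min baseline and 40-min post-exposure recordings as percent change.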

Experiment [2] in a line: CCTE_Harrill_HTTr_Viability_MCF7: CCTE's 6-hour Cell Viability Assessment for the High-Throughput Transcriptomics (HTTr) Platform, in MCF-7 cells cultured in DMEM + 10% fetal bovine serum, Harrill Lab (AID 2284010). A digest of the protocol: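 Eight-point concentration series, six-hour exposure. Propidium iodide exclusion imaged to assess membrane integrity as a cytotoxicity readout; bidirectional fitting was done with DMSO as negative control and activity baseline.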

Experiment [3] is described as follows: CCTE_Harrill_HTTr_Apoptosis_MCF7: CCTE's 6-hour Apoptosis Assessment for the High-Throughput Transcriptomics (HTTr) Platform, in MCF-7 cells cultured in DMEM + 10% fetal bovine serum, Harrill Lab (AID 2284011). A digest of the protocol: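 Cells are dosed with test chemicals at eight concentrations and imaged 6 hours later for caspase-3/7 activity using a green fluorogenic detection reagent. Activity is fitted in both directions against DMSO controls.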

The nature of experiment [4]: CCTE_Harrill_HTTr_CellCount_MCF7: CCTE's Cell Proliferation Assessment for the High-Throughput Transcriptomics (HTTr) Platform, Harrill Lab (AID 2284012; active = hit-call score of the fitted dose curve at least 0.9, where 1 is the maximum;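 also: count of Hoechst-stained nuclei per well by high-content imaging in MCF-7 cells; cells exposed to compound for six hours; intended direction is loss of nuclei count meaning fewer cells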). A digest of the protocol:
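For this full-screen endpoint, MCF-7 cultures received eight compound dilutions for six hours. Well nuclei counts from Hoechst imaging were analyzed relative to DMSO.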

Experiment [5] can be described thus: CCTE_Shafer_MEA_acute_burst_duration_mean: CCTE's Neural Acute Assay for Mean Burst Duration, Shafer Lab (AID 2284014).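 Also: hits are decreases in mean burst duration relative to DMSO controls.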 A digest of the protocol:
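Mean burst duration was compared between a 40 min baseline and a 40 min recording in the presence of compound (0.03-40 uM, 37 C), giving percent change per well. Cultures were rat cortical neurons at DIV 13 or 15; wells needed ≥10 active electrodes.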

Experiment [6] can be described thus: CCTE_Shafer_MEA_acute_per_burst_spike_number_mean: CCTE's Neural Acute Assay for Average Number of Spikes Per Burst, Shafer Lab (AID 2284015).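 Also: hits are decreases in mean spikes per burst versus baseline.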 A digest of the protocol:
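Percent change in mean spikes per single-electrode burst is compared between a 40 min baseline and a 40 min recording with compound (0.03-40 uM). Cultures were rat cortical neurons on MEA plates at DIV 13 or 15, recorded at 37 C, with DMSO as the negative control.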

A short description of experiment [7]: CCTE_Shafer_MEA_acute_interburst_interval_mean: CCTE's Neural Acute Assay for Mean Interburst Interval, Shafer Lab (AID 2284016).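 Also: percent change of mean interburst interval versus each well's own pre-dose baseline; curves fitted for decrease in interburst interval relative to DMSO.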 A digest of the protocol:
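Percent change in mean single-electrode interburst interval was calculated per well from 40 min recordings before and after compound (0.03-40 uM). Recordings were made at 37 C on rat cortical cultures at DIV 13 or 15, with spikes detected at 8x rms threshold.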

Experiment [8] can be described thus: CCTE_Shafer_MEA_acute_burst_percentage_mean: CCTE's Neural Acute Assay for Percentage of Spikes in a Burst, Shafer Lab (AID 2284017). A digest of the protocol: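 Well-level mean burst percentage from a 40-min recording after compound (0.03-40 uM) expressed as percent change from a 40-min baseline at 37C. Cultures: primary rat cortical neurons on MEA, dosed on DIV 13 or 15; fitted downward relative to DMSO.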

Experiment [9] in a line: CCTE_Shafer_MEA_acute_burst_percentage_std: CCTE's Neural Acute Assay for Standard Deviation of Burst Percentage, Shafer Lab (AID 2284018).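 Also: fitted in the negative direction so actives lower burst percentage SD.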 A digest of the protocol:
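Value is percent change from baseline in the across-electrode SD of spikes-in-bursts percentage, wells with >/= 10 active electrodes. Acute 40-min exposure to 0.03-40 uM on DIV 13 or 15 rat cortical cultures, recorded at 37 C after 40-min baseline.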

Experiment [10] in a line: CCTE_Shafer_MEA_acute_per_network_burst_spike_number_mean: CCTE's Neural Acute Assay for Average Number of Spikes in a Network Burst, Shafer Lab (AID 2284019). A digest of the protocol:
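Percent change from baseline in mean spikes per network burst, spikes detected at 8x rms noise. Each compound at 0.03-40 uM in at least three wells of rat cortical cultures, recorded 40 min before and 40 min during exposure.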

The nature of experiment [11]: CCTE_Shafer_MEA_acute_per_network_burst_spike_number_std: CCTE's Neural Acute Assay for Standard Deviation of Number of Spikes in a Network Burst, Shafer Lab (AID 2284020).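 Also: fitted for decrease in spike-number SD versus DMSO so actives lower it.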 A digest of the protocol: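 Endpoint: percent change from 40 min baseline in standard deviation of spikes per network burst, after 40 min compound exposure (0.03-40 uM, 37 C). Cortical rat neurons on MEA at DIV 13 or 15; spikes detected at 8x rms noise, 300-5000 Hz band-pass.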

Experiment [12] in a line: CCTE_Shafer_MEA_acute_per_network_burst_electrodes_number_mean: CCTE's Neural Acute Assay for Mean Number of Electrodes in a Network Burst, Shafer Lab (AID 2284021).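 Also: curves fitted for decreases only so hits reduce electrodes per burst.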 A digest of the protocol: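 Cultures of rat cortex neurons were exposed on DIV 13 or 15 to compounds at 0.03-40 uM in at least three wells each. Activity over 40 min before and 40 min after exposure at 37 C gave the percent change in electrodes per network burst.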

Experiment [13] can be described thus: CCTE_Shafer_MEA_acute_network_burst_percentage: CCTE's Neural Acute Assay for Percentage of Network Bursts, Shafer Lab (AID 2284022).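 Also: rat primary cortical neuron networks on multiwell MEA recorded 40 min; curves fitted for loss so actives lower network burst percentage.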 A digest of the protocol: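 Cortical neurons from rat were grown over microelectrode arrays and used on day 13 or 15 in vitro. Wells with at least 10 active electrodes received test chemical at 0.03-40 uM. Activity during 40 min of exposure was compared with the preceding 40-min baseline.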

A short description of experiment [14]: CCTE_Shafer_MEA_acute_cross_correlation_area: CCTE's Neural Acute Assay for Area of Cross Correlation, Shafer Lab (AID 2284024).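 Also: rat primary cortical neuron networks on 48-well MEA at DIV 13 or 15 with 40 min exposure; area under pooled inter-electrode spike cross-correlation near zero lag as percent change from own baseline; curves fitted for loss of cross-correlation area so actives lower synchrony.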 A digest of the protocol: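 Acute exposure of mature rat cortical networks (day 13 or 15 post-plating) to 0.03-40 uM compound. Spontaneous spiking on MEA, 40 min pre- and post-dose at 37 C.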
The nature of experiment [15]: CCTE_Shafer_MEA_acute_cross_correlation_HWHM: CCTE's Neural Acute Assay for Cross Correlation at Half Width at Half Maximum, Shafer Lab (AID 2284026).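 Also: spontaneous network firing of rat primary cortical neurons on multiwell microelectrode arrays; percent change per well from pre-dose baseline in spike cross-correlogram half width; hits are a decrease in cross-correlogram half width relative to DMSO.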 A digest of the protocol:
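Primary cortex (rat), MEA, DIV 13/15; compound 0.03-40 uM; 40 min pre + 40 min post at 37 C; spike threshold 8x rms; wells need ≥10 active electrodes; endpoint = % change in cross-correlogram HWHM vs baseline, DMSO negative control.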

A short description of experiment [16]: CCTE_Shafer_MEA_acute_synchrony_index: CCTE's Neural Acute Assay for Synchrony, Shafer Lab (AID 2284027).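 Also: network synchrony index of spontaneous spiking in primary rat cortical neurons on MEAs; fitted for loss of signal so actives lower synchrony relative to DMSO.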 A digest of the protocol:
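Acute exposure of rat primary cortical neurons (DIV 13 or 15) at 0.03-40 uM. Synchrony index, 40 min before vs after, as % change relative to DMSO control.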

The nature of experiment [17]: CCTE_Simmons_MITO_inhib_resp_rate: CCTE's HepG2 Seahorse XF Respirometric Screening Assay at Inhibited Respiratory State [full ETC block], Simmons Lab (AID 2284006). The note with it: actives raise or lower the signal. A digest of the protocol: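 Test chemicals at seven final concentrations (125 nM–100 uM) in three biological replicates, with DMSO as vehicle. HepG2 oxygen consumption was then tracked on a Seahorse XF96 for 72 min through FCCP and rotenone/antimycin A phases, with the inhibited-phase rate as the endpoint.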

A short description of experiment [18]: CCTE_Simmons_MITO_viability: CellTiter-Glo Viability Assessment for CCTE's HepG2 Seahorse XF Respirometric Screening Assay [post-hoc], Simmons Lab (AID 2284007; active = hit-call score of the fitted dose curve at least 0.9, where 1 is the maximum). A digest of the protocol:
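Post-hoc viability check on the HepG2 respirometry plates: luciferase-based ATP signal measured once, after 90 min compound exposure spanning 125 nM–100 uM final. Activity was referenced to DMSO as baseline.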

Experiment [19] deals with Estrogen receptor (Homo sapiens) (UniProt P03372). The experiment in a line: CCTE_Deisenroth_AIME_96WELL_LUC_Active: CCTE's 96-well Estrogen Receptor Transactivation Assay with AIME metabolic competence (ERTA luciferase; metabolism positive), Deisenroth Lab (AID 2284023; active = hit-call score of the fitted dose curve at least 0.9, where 1 is the maximum). A digest of the protocol: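 Metabolism-positive mode: induced rat hepatic S9 in alginate microspheres conditions test solutions (0.002 - 200 uM, 10 points) for 2 hours. VM7Luc4E2 ER luciferase reporter cells then exposed 24 h; positive-direction fit against 17beta-estradiol, n=4 typical.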
Sequence of Estrogen receptor (Homo sapiens) (P03372 whole entry, looked up): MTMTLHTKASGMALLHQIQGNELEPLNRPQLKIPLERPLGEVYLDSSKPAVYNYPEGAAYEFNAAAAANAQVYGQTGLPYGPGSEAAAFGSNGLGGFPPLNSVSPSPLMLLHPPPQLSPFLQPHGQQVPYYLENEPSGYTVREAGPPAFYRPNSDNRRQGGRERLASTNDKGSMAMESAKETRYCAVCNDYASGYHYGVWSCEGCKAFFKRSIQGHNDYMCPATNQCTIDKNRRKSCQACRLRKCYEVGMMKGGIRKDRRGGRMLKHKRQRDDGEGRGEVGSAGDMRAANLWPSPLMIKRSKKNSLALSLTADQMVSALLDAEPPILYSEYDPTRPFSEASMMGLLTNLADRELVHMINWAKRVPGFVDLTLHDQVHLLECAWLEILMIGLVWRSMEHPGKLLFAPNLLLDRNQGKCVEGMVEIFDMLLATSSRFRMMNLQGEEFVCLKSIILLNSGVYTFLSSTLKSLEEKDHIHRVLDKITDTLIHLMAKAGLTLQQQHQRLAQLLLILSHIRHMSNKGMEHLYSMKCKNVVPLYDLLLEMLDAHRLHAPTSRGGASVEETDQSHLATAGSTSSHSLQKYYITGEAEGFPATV

Experiment [20] shares this target. The experiment in a line: CCTE_Deisenroth_AIME_96WELL_LUC_Inactive: CCTE's 96-well Estrogen Receptor Transactivation Assay without AIME metabolic competence (ERTA luciferase; metabolism negative), Deisenroth Lab (AID 2284025; active = hit-call score of the fitted dose curve at least 0.9, where 1 is the maximum). A digest of the protocol:
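Metabolism-negative arm: chemicals (0.002–200 uM, 10 points) incubated 2 h with alginate-water microspheres, then medium moved onto VM7Luc4E2 cells for 24 h luciferase read-out. Positive direction vs 17beta-estradiol; n≥4 experiments.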

The structures appear in SMILES notation. Results filed as inconclusive are left out. Activity calls are given as the source filed them. The calls were made as follows, unless noted: active = hit-call score of the fitted dose curve at least 0.9, where 1 is the maximum; inactive = score below 0.9.

For `CC(C)(C)[C@@H](O)[C@@H](Cc1ccc(Cl)cc1)n1cncn1`, the molecule was classed as inactive in experiment [1], in experiment [2], in experiment [3], in experiment [4], in experiment [6] and in [7]. Besides, the outcome in [8], in experiment [9], in experiment [10], in experiment [11], in [12] and in [13] was inactive. Further, the molecule was classed as inactive in experiment [14], in [15] and in [16]. The concentration at half-maximal activity (AC50) (as a rule, the concentration at which the activity in the assay is half-maximal) in [5] was 25.1 µM (active).

In the case of `O=C(c1ccc(O)cc1O)c1ccc(O)cc1O`, the call in experiment [17], in experiment [18], in [1], in experiment [2], in experiment [3] and in [5] was inactive. The call in experiment [6], in [7], in [8], in experiment [9], in experiment [10] and in experiment [11] was inactive. Further, the result in experiment [12], in experiment [13], in [14], in [15] and in experiment [16] was inactive.

As for `CCCCC(CC)COC(=O)c1ccccc1C(=O)O` (centres undefined), the outcome in experiment [17], in experiment [18], in [2] and in experiment [3] was inactive.

For the molecule `c1ccc2[nH]c(-c3cscn3)nc2c1`, the outcome in experiment [2], in experiment [3] and in [4] was inactive.

For `CC(=O)S[C@@H]1CC2=CC(=O)CC[C@]2(C)[C@H]2CC[C@@]3(C)[C@@H](CC[C@@]34CCC(=O)O4)[C@H]12`, the outcome in experiment [2], in [3], in experiment [4], in experiment [19] and in experiment [20] was inactive.

Turning to `CCCCCCC(C)OC(=O)COc1nc(F)c(Cl)c(N)c1Cl` (centres undefined), the result in experiment [2] and in experiment [3] was inactive.

`CCC(O)=C1C(=O)CC(C(=O)O)CC1=O` (centres undefined): the result in [2] and in experiment [3] was inactive.

Take `c1ccc(Nc2ccccc2)cc1`: the outcome in experiment [2] and in [3] was inactive.

For the molecule `CCCCCOC(=O)COc1cc(N2C(=O)C3=C(CCCC3)C2=O)c(F)cc1Cl`, the result in experiment [2], in experiment [3] and in experiment [4] was inactive.

For `CCC(C)OC(=O)N1CCCCC1CCO` (centres undefined), the result in experiment [2] and in experiment [3] was inactive.

For `CCN(CC)C(=O)c1cccc(C)c1`, the result in experiment [2], in experiment [3] and in [4] was inactive.

Regarding `CCCOC(=O)c1ccc(C(=O)OCCC)nc1`, the outcome in experiment [2], in experiment [3] and in [4] was inactive.

Consider `C[C@]12CC[C@@H]3c4ccc(O)cc4C[C@@H](CCCCCCCCCS(=O)CCCC(F)(F)C(F)(F)F)[C@H]3[C@@H]1CC[C@@H]2O` (some centres undefined), for which the result in experiment [2], in [3], in experiment [19] and in experiment [20] was inactive.

Turning to `S=C(S)NCCNC(=S)S.[Mn+2].[S-]C([S-])=NCCN=C([S-])[S-].[Zn+2]`, the outcome in experiment [2], in experiment [3] and in experiment [4] was inactive.

Consider `CCCN(CCC)C(=O)SCC`, for which the outcome in experiment [2], in experiment [3] and in experiment [4] was inactive.

With `CCN(Cc1c(F)cccc1Cl)c1c([N+](=O)[O-])cc(C(F)(F)F)cc1[N+](=O)[O-]`, the result in [2] and in [3] was inactive.

Consider `S=C([S-])NCCNC(=S)[S-].[Mn+2]`, for which the outcome in experiment [2], in experiment [3] and in experiment [4] was inactive.

For the molecule `CCOC(=O)COc1cc(-n2ncc(C(F)(F)F)c(C)c2=O)c(F)cc1Cl`, the outcome in [2], in [3] and in [4] was inactive.

For the molecule `COCCO`, the outcome in experiment [2] and in experiment [3] was inactive.

Turning to `CCCOC(=O)NCCCN(C)C`, the result in experiment [2] and in experiment [3] was inactive.

For the molecule `C#C[C@]1(O)CC[C@H]2[C@@H]3CCC4=CC(=O)CC[C@@H]4[C@H]3CC[C@@]21CC`, the result in experiment [2], in [3] and in experiment [4] was inactive.

Take `CCCCOCCOCCOCc1cc2c(cc1CCC)OCO2`: the outcome in experiment [2] and in experiment [3] was inactive.

`CCOC(=O)C(C)Oc1ccc(Oc2cnc3cc(Cl)ccc3n2)cc1` (centres undefined): the result in experiment [2] and in [3] was inactive.

For `CCOC(=O)c1ccc(O)cc1`, the result in [2], in experiment [3], in experiment [4] and in [19] was inactive. The AC50 in [20] is 40.7 µM (active).

For the molecule `CN(C)C(=O)Nc1ccc(Cl)c(Cl)c1`, the outcome in experiment [2], in experiment [3] and in experiment [4] was inactive.

As to `COC(=O)CSc1cc(N=c2sc(=O)n3n2CCCC3)c(F)cc1Cl`, the outcome in [2] and in [3] was inactive.

Turning to `CCSC(=O)N(CC(C)C)CC(C)C`, the outcome in experiment [2] and in experiment [3] was inactive.

Turning to `COC(=O)c1ccc(I)cc1S(=O)(=O)NC(=O)Nc1nc(C)nc(OC)n1`, the result in [2] and in experiment [3] was inactive.

In the case of `COc1c(Cl)ccc(Cl)c1C(=O)O`, the outcome in [2] and in experiment [3] was inactive.

Turning to `CCOC(=O)C(C)Oc1ccc(Oc2nc3ccc(Cl)cc3o2)cc1` (centres undefined), the outcome in experiment [2] and in [3] was inactive.

Values taken from PubChem BioAssay (EPA / NIEHS).
